We go through 17 compounds from article PMC5540273 (PLoS ONE, 2017).

Some test systems named below: CDKL3; CDKL5; CHEK1; CHEK2; CIT; CLK1; CLK2; CLK3; CLK4; CSF1R-autoinhibited.
Conditions in all cases: concentration: 1 μM, replicates: in singlicate; n = 1
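Also: KINOMEscan kinase panel screen.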

In the case of `Cc1cccc(-c2nc(Nc3ccc4c(cnn4C)c3)c3ccccc3n2)n1` [GW876731], the “%Inh” value in the test on CDKL3 turned out to be 12%; in the test on CDKL5, 0%; in the test with CHEK1, 0%; in the test with CHEK2, 0%; with CIT, 12%; with CLK1 it was 0%. Besides, the “%Inh” value in the test with CLK2 worked out at 10%; with CLK3, 0%; in the test with CLK4, 0%; in the test with CSF1R-autoinhibited, 0%.

Take `COC(=O)c1c(-c2ccccc2)c2cc(Br)ccc2c(=O)n1Cc1ccc(NC(=O)CCC(=O)O)cc1`: the “%Inh” value with CDKL3 is given as 12%; in the test with CDKL5, 6%; with CHEK1, 0%; in the test with CHEK2, 25%; in the test on CIT it was 33%; in the test with CLK1, 0%. For the same compound, the “%Inh” value is 0% in the test with CLK2, 0% in the test with CLK3, 17% with CLK4 and 0% with CSF1R-autoinhibited.

Take `CCC(=O)c1c(-c2ccccc2)c2cc(Cl)ccc2c(=O)n1Cc1ccc(C(=O)O)cc1`: the “%Inh” value in the test on CDKL3, with CDKL5, with CHEK1, in the test on CHEK2, in the test with CIT and in the test on CLK1 was 0% in each case. The “%Inh” value in the test with CLK2, in the test on CLK3, with CLK4 and in the test on CSF1R-autoinhibited was 0% each time.

As to `C[C@@H]1CC[C@H](C(=O)NC2CCCCC2)CN1c1cc(-c2ccc3c(N)n[nH]c3c2)nc(N)n1` [GSK2291363], the “%Inh” value in the test on CDKL3 came out at 0%; in the test on CDKL5, 4%; with CHEK1 it was 0%; in the test on CHEK2, 22%; in the test on CIT, 24%; in the test with CLK1, 40%. Besides, the “%Inh” value in the test on CLK2 stood at 26%; in the test on CLK3, 16%; in the test on CLK4 it was 35%; in the test on CSF1R-autoinhibited, 31%.

Take `O=C1NC(=O)C(c2ccccc2)=C1Nc1cccc(O)c1` [SB-390534]: the “%Inh” value with CDKL3 was 0%; in the test on CDKL5, 0%; in the test with CHEK1, 0%; in the test on CHEK2, 16%; in the test on CIT, 0%; in the test with CLK1, 40%. For the same compound, the “%Inh” value in the test on CLK2 was 21%; in the test on CLK3, 19%; with CLK4 it was 10%; in the test with CSF1R-autoinhibited, 0%.

For `Nc1ncnc2c1ncn2-c1cccc(F)c1` [SKF-97560], the “%Inh” value with CDKL3 was determined as 0%; in the test on CDKL5, 21%; in the test on CHEK1, 17%; in the test on CHEK2, 0%; in the test on CIT, 6%; with CLK1 it was 22%. In addition, the “%Inh” value worked out at 0% in the test with CLK2, 0% in the test on CLK3, 0% in the test with CLK4 and 19% in the test on CSF1R-autoinhibited.

As to `COc1cc(Nc2ccnc3ccc(C(F)(F)F)cc23)cc(OC)c1OC` [GW577382], the “%Inh” value in the test on CDKL3 was 8%; in the test with CDKL5, 0%; in the test on CHEK1 it was 0%; in the test with CHEK2, 0%; in the test with CIT, 11%; in the test on CLK1, 25%. In addition, the “%Inh” value in the test on CLK2 is listed as 0%; in the test with CLK3 it was 0%; with CLK4 it was 14%; in the test on CSF1R-autoinhibited, 14%.

As to `Nc1nccc2scc(-c3ccc4c(c3)CCN4C(=O)Cc3ccccc3)c12` [GSK2576924], the “%Inh” value with CDKL3 stood at 0%; in the test on CDKL5 it was 0%; with CHEK1, 0%; in the test on CHEK2, 0%; in the test on CIT it was 46%; with CLK1, 34%. For the same compound, the “%Inh” value turned out to be 19% with CLK2, 0% in the test with CLK3, 25% with CLK4 and 0% in the test with CSF1R-autoinhibited.

As for `Cc1c(Cn2c(C)nn3c(=O)cc(N4CCO[C@H](C)C4)nc23)cccc1C(F)(F)F` [GSK2373690], the “%Inh” value in the test with CDKL3 was 0%; in the test on CDKL5, 7%; in the test on CHEK1 it was 2%; in the test on CHEK2, 0%; with CIT it was 1%; in the test with CLK1, 27%. Moreover, the “%Inh” value in the test on CLK2 amounted to 16%; in the test with CLK3, 23%; in the test with CLK4 it was 32%; in the test on CSF1R-autoinhibited, 0%.

Take `O=C(NCCNc1ccnc(Nc2ccc(F)cc2)n1)Nc1ccc2c(c1)OCO2` [GSK1379882]: the “%Inh” value was found to be 0% in the test with CDKL3; 4% with CDKL5; 0% in the test with CHEK1; 18% in the test on CHEK2; 44% with CIT; 17% in the test with CLK1. Moreover, the “%Inh” value was 13% with CLK2, 9% with CLK3, 17% in the test on CLK4 and 13% with CSF1R-autoinhibited.

With `O=C(Nc1n[nH]c2nc(-c3ccccc3)c(Cl)cc12)C1CC1` [SB-734909], the “%Inh” value in the test with CDKL3 was determined as 2%; with CDKL5 it was 0%; in the test with CHEK1, 0%; in the test with CHEK2 it was 22%; in the test with CIT, 0%; in the test with CLK1 it was 0%. In addition, the “%Inh” value in the test with CLK2 is given as 0%; in the test on CLK3 it was 15%; in the test on CLK4, 0%; with CSF1R-autoinhibited, 0%.

Turning to `O=c1cc(N2CCOCC2)nc2n(Cc3ccc(F)c(Cl)c3)ccn12` [GSK2297099], the “%Inh” value in the test with CDKL3 is 0%; in the test on CDKL5 it was 10%; with CHEK1, 4%; in the test with CHEK2, 0%; in the test with CIT, 4%; in the test on CLK1 it was 63%. Also, the “%Inh” value in the test on CLK2 amounted to 45%; with CLK3, 26%; in the test on CLK4, 45%; in the test with CSF1R-autoinhibited it was 0%.

With `CCC(=O)c1c(-c2ccccc2)c2cc(Cl)ccc2c(=O)n1Cc1cc(C(=O)NC2CC2)n(C)n1`, the “%Inh” value turned out to be 0% with CDKL3; 6% in the test with CDKL5; 0% in the test with CHEK1; 6% in the test on CHEK2; 7% in the test on CIT; 0% in the test on CLK1. For the same compound, the “%Inh” value in the test with CLK2, in the test with CLK3, with CLK4 and in the test with CSF1R-autoinhibited was 0% each time.

Consider `COc1ccc(-c2cc3c(C)nc(N)nc3n([C@H]3CC[C@H](O)CC3)c2=O)cn1`, for which the “%Inh” value with CDKL3 was determined as 0%; with CDKL5, 0%; in the test on CHEK1, 0%; in the test on CHEK2, 13%; in the test on CIT, 0%; with CLK1 it was 0%. Besides, the “%Inh” value is reported as 0% in the test on CLK2, 0% in the test with CLK3, 0% in the test with CLK4 and 6% with CSF1R-autoinhibited.

In the case of `CCC(=O)c1c(-c2ccccc2)c2cc(Cl)ccc2c(=O)n1Cc1cc(S(C)(=O)=O)n(CC(F)F)n1`, the “%Inh” value with CDKL3 is 2%; with CDKL5, 8%; in the test on CHEK1, 13%; in the test with CHEK2, 0%; in the test on CIT, 0%; in the test on CLK1 it was 8%. Also, the “%Inh” value with CLK2, in the test with CLK3, in the test on CLK4 and with CSF1R-autoinhibited was 0% each time.

Turning to `COc1cc(OC)cc(-c2cc3cnc(N)nc3nc2NC(=O)NC(C)(C)C)c1`, the “%Inh” value with CDKL3 worked out at 2%; in the test with CDKL5 it was 0%; in the test on CHEK1, 0%; in the test with CHEK2 it was 10%; in the test with CIT, 0%; in the test with CLK1 it was 30%. In addition, the “%Inh” value with CLK2 turned out to be 0%; with CLK3 it was 0%; with CLK4 it was 7%; with CSF1R-autoinhibited, 0%.

For `OCCCNc1nccc(-c2c(-c3cccc(C(F)(F)F)c3)nn3cc(C(F)(F)F)ccc23)n1` [GW630813], the “%Inh” value is 0% in the test with CDKL3; 11% in the test on CDKL5; 0% in the test on CHEK1; 1% in the test on CHEK2; 0% in the test on CIT; 9% in the test on CLK1. The “%Inh” value is reported as 0% with CLK2, 0% with CLK3, 16% with CLK4 and 32% in the test with CSF1R-autoinhibited.
